The text below walks through data of PubChem BioAssay AID624117 (National Center for Advancing Translational Sciences (NCATS), 2012).

The structures appear in SMILES notation. Records with an inconclusive call do not appear. A number with no mark means an inactive call. Active and inactive are the calls of the source. Calls come from the whole dose curve; as a rule, active = well fitted curve in the direction sought with a large enough effect; inconclusive = small, poorly fitted or top-dose-only effect, or another doubt; inactive = no such curve, though single readings can be large or run the other way.
Potency is the fitted concentration of half-maximal effect.

The assay can be described thus: qHTS Assay for Rab9 Promoter Activators: Hit Validation Using Renilla Luciferase Read-Out. For activation (negative = inhibition): % of control where 0% means no effect. The settings on record: Huh7 NPC1 promoter Renilla luciferase reporter, 24 h; series mostly up to 76.9 µM; activation (negative = inhibition): at the top concentration. An excerpt:
Niemann Pick Type C (NPC) is a rare neurodegenerative lipidosis that is characterized by lipid storage in the endosomal/lysosomal system. Treatment modalities for this devastating disease are currently non-existent due to the severe obstacles associated with accessing the central nervous system with proteins or genes. The majority of mutations causing NPC disease are missense mutations that are distributed throughout the length of the NPC1 protein, with the most prevalent being the I1061T allele. Although NPC1 mutant proteins may be functional, they are typically trapped in the ER due to misfolding. […] We have developed and optimized a cell based renilla luciferase reporter assay in 1536 well format for the identification of up-regulators of the mutant NPC1 promoter. This assay presents data on the validation of hits from the primary screen, which used a firefly luciferase read-out. NIH Chemical Genomics Center [NCGC] NIH Molecular Libraries Probe Production centers Network [MLPCN] MLPCN Grant: MH089375 Assay Submitter (PI): Yiannis A. Ioannou
Huh7 cells stably expressing NPC promoter-luciferase will be seeded at 1,500 cells/well in 5 uL in 1,536-well white opaque plates with 23 nL/well of compound in DMSO solution. The assay plates will be incubated at 37 deg C for 24 hours, after which 3 uL/well BriteLite plus luciferase detection reagent mixture (Perkin Elmer) will be added. Luminescence signal will be measured in a ViewLux plate reader (Perkin Elmer) after a 10 minute incubation at the room temperature.
For orientation: Quantitative high-throughput screening tests each substance at several concentrations.
Consider `Cc1ccc(C(=O)Nc2nnc(S(=O)(=O)N3CCOCC3)s2)cc1`, for which the “activation (negative = inhibition)” value is 8.76%.
The same measure, in the same setting: to `Cc1ccc(NC(=O)COC(=O)C2C3CC4OC(=O)C2C4C3)cc1Cl` (stereo not given) belongs -7.4%; to `CCCNC(=O)C1CCN(S(=O)(=O)c2ccc3[nH]c(=O)ccc3c2)CC1`, -9.86%; to `O=C(Nc1ccc(-c2nc3cccnc3s2)cc1)c1ccc(Cl)nc1`, -1.72%.
Same read-out and setting: to `CCOC(=O)c1cc2sccc2n1CC(=O)N1CCCc2ccccc21` belongs -5.06%; to `Cc1ccccc1NC(=O)Cc1nc(COC(=O)CC(C)c2ccccc2)cs1` (stereo not given), 2.23%; to `CN(C)/C=N/c1c(C#N)cnn1-c1nc2ccccc2s1`, -3.73%.
On the same count and under the same terms, the value for `Cc1nc(-c2ccc(S(=O)(=O)Oc3ccc(Cl)cc3Cl)s2)cs1` was -49.3%.
`COc1ccc(-n2c(N)c(C(=O)NCc3ccco3)sc2=S)cc1`: the “activation (negative = inhibition)” value is -2.97%.
Still for that read-out and setting: to `CCC1=[N+](CC(=O)c2ccc(C)cc2)CCn2cccc21` belongs -5.44%.
Same read-out and setting: the value for `COc1ccc(C2(CNC(=O)/C=C/c3ccco3)CCCC2)cc1OC` was 2.65%; that for `COCc1cc(C)nc(N/N=C/c2ccc(-c3ccc(Cl)cc3[N+](=O)[O-])o2)c1C#N` was -12.3%; that for `CCc1cc(C(=O)Nc2ccccc2)cs1` was -21.9%.
Still for that read-out and setting: the value for `COc1ccc(-c2noc(N3CCCC(C(=O)Nc4ccccc4F)C3)n2)cc1` (stereo not given) was -14.1%; that for `CCCCc1cc(=O)oc2cc(OCC(=O)N3CCOCC3)ccc12` was -1.07%; that for `CC(=O)c1cccc(NC(=O)N2CCOCC2)c1` was -0.773%.
Regarding `CC(=O)Nc1ccc(NC(=O)COc2ncnc3ccccc23)cc1`, the “activation (negative = inhibition)” value was 5.67%.
Same read-out and setting: to `O=C(O)CSc1nnc(-c2ccncc2)n1CCc1ccccc1` belongs -6.59%; to `Cc1cc(C)c2c(N)c(C(=O)Nc3ccc([N+](=O)[O-])cc3)sc2n1`, -1.64%; to `O=C(c1cc2cc([N+](=O)[O-])ccc2oc1=O)n1cccn1`, -1.56%.
Same read-out and setting: the value for `COc1ccc(-c2csc(Nc3ncccn3)n2)cc1C` was -0.405%; that for `N#CC/C(N)=N/NC(=O)CCCNc1ncc(C(F)(F)F)cc1Cl` was -4.96%; that for `CCCc1cc(C(=O)Nc2ccccc2SC)no1` was 24.4%.
Same read-out and setting: to `O=C(CSc1nnc(-c2csc3c2CCCC3)o1)Nc1ccccc1` belongs -21%; to `CCN(CC)S(=O)(=O)c1ccc(NCc2ccccn2)nc1`, -1.71%; to `COCCNC(=O)Cn1nc(-c2ccccc2)c2ccccc2c1=O`, -22.4%.
As to `O=[N+]([O-])c1cnccc1Nc1ccc(F)cc1`, the “activation (negative = inhibition)” value was 7.9%.
Take `Cc1cc(C)cc(N(CC(=O)NC2CCCC2)C(=O)CNC(=O)c2ccco2)c1`: the “activation (negative = inhibition)” value was 13.6%.
Still for that read-out and setting: to `Cc1ccc2nc(NC(=O)CCn3cccc3)sc2c1` belongs -34.5%; to `COc1ccc(C)cc1N(C(=O)CNC(=O)c1ccco1)C(C(=O)NC1CCCC1)c1cccnc1` (stereo not given), 21.9%; to `CCCCCCC(=O)Nc1ccc(C(=O)N/N=C/c2cccnc2)cc1`, 2.29%.
Same read-out and setting: to `CC1=C(C(=O)OC2CCCC(C)C2)C(c2ccccc2)NC(=O)N1` (stereo not given) belongs -65.3%.
`Nc1ccccc1C(=O)N/N=C1/C2CN3CCN(C2)CC1(Cc1ccccc1)C3`: the “activation (negative = inhibition)” value is -14.9%.
Regarding `COCCNC(=O)CN1C(=O)NC(c2ccccc2)(c2ccccc2)C1=O`, the “activation (negative = inhibition)” value was 2.14%.
Same read-out and setting: to `O=C(NNC(=O)C1COc2ccccc2O1)c1ccccc1O` (stereo not given) belongs -1.57%; to `COc1ccccc1OCCCC(=O)NCc1ccco1`, -1.3%.
Turning to `Cc1ccc(S(=O)(=O)/N=C(/Nc2ccccn2)c2ccc(Cl)cc2)cc1`, the Potency is 20.7 µM (active).
On to `COc1ccccc1N(C(=O)c1snc(C(N)=O)c1N)C(C(=O)NC1CCCCC1)c1cccc(OC)c1OC` (stereo not given), for which the “activation (negative = inhibition)” value was -0.496%.
Same read-out and setting: the value for `O=C(Nc1nc2ccc(F)cc2s1)c1ccc(N2CCCC2=O)cc1` was 2.48%; that for `NNC(=O)c1cccc(S(=O)(=O)Nc2cc(Cl)ccc2Cl)c1` was 12.1%.
